EPAC2 antagonist – EPAC2 (human) antagonism | 0.18% of 360,000 active | Potency, µM (doses to about 114 µM), actives largely listed as inhibitors | Q8WZA2 | EPAC2 GEF exchange of Rap1B-BODIPY-GDP, fluorescence; further: nearly all actives have a fitted effect of over 45% in size
EPAC1 agonist – activates human EPAC1 exchange factor; O95398; EPAC1 agonist qHTS, biochemical assay; response scale: 100% = response to 6.5 mM cAMP; Potency, µM (titrated, usually from 154 µM), hits mostly activators; 0.073% of 360,000 active; further: nearly all actives have a fitted effect of over 60% in size
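Compounds were pinned as a concentration titration into mixtures of EPAC1 (100 nM), BODIPY-GDP-loaded Rap1B (250 nM) and GDP (50 uM). After 5 min at room temperature, fluorescence was followed for 30 min; activity was scaled to 6.5 mM cAMP.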
USP1 inh – USP1/UAF1 (human) deubiquitinase inhibition; recombinant USP1/UAF1, Ub-Rhodamine cleavage fluorescence; Potency, µM (top dose mostly 57.1 µM), usual class: inhibitors; O94782; 0.23% of 390,000 active; AID 743255; further: nearly all actives have a fitted effect of over 60% in size
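USP1/UAF1 complex (1 nM) preincubated 15 min at room temperature with compound, then Ub-Rho substrate (150 nM final) added. Kinetic fluorescence at 480/540 nm over 6 reads at 60 s intervals; 50 mM HEPES pH 7.8, 0.5 mM EDTA, 0.1 mg/ml BSA, 1 mM TCEP, 0.01% Tween-20.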
EPAC2 ag – activates human EPAC2 exchange factor | Q8WZA2 | EPAC2 activation, biochemical qHTS; response scale: 100% = 6.5 mM cAMP response | Potency, µM (top dose mostly 154 µM), usual class: activators | 0.079% of 360,000 active; further: nearly all actives have a fitted effect of over 50% in size
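Guanine nucleotide exchange by EPAC2 is measured as reduced fluorescence of BODIPY-GDP once it is released from 250 nM Rap1B. Plates are read kinetically for 30 min at room temperature; results are scaled to 6.5 mM cAMP.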
EPAC1 antag – EPAC1 (human) antagonism; 0.14% of 360,000 active; EPAC1 GEF assay, Rap1b-BODIPY-GDP exchange fluorescence; Potency, µM (highest dose often 115 µM), hits mostly inhibitors; AID 720709; O95398; further: nearly all actives have a fitted effect of over 50% in size
Numbers stand for hits; – = inactive; ? = inconclusive; · = not tested or not shown. Shown are actives, neighbours in structure and some others; about 0.49% of the full set was active somewhere. The call rests on the fitted dose curve; in most records, active means well fitted curve in the direction sought with a large enough effect; inconclusive means small, poorly fitted or top-dose-only effect, or another doubt; inactive means no such curve, though single readings can be large; an effect the other way counts as inactive or inconclusive.

SMILES | EPAC2 antagonist | EPAC1 agonist | USP1 inh | EPAC2 ag | EPAC1 antag
N#Cc1c(-c2ccccc2)nc(SCC(=O)N2c3ccccc3Sc3ccccc32)[nH]c1=O | 8.9µM | – | 32µM | – | 79µM
CCOC(=O)C1=C(C)N=c2sc(=Cc3cc(Cl)c(OCC(=O)O)c(Cl)c3)c(=O)n2C1c1cccc(OC)c1 (stereo not given) | 25µM | – | · | – | ?
O=C(CS(=O)(=O)c1ccccc1)c1cc2ccccc2oc1=O | ? | – | – | – | –
COc1cc(C=NNc2ccc(S(=O)(=O)Nc3ccccc3C(=O)O)cc2[N+](=O)[O-])ccc1O | ? | – | ? | – | 89µM
O=C1NC(=O)C2(N1)c1ccccc1-c1ccccc12 | – | – | – | – | –
CC(=O)N1N=C(c2cccc([N+](=O)[O-])c2)OC1c1ccc(Br)cc1 (stereo not given) | – | – | – | – | –
Cn1cc(/C=C/c2cc[n+](C)cc2)c2cc(F)ccc21 | – | ? | 28.2µM | ? | –
Oc1ccc(N=Cc2ccc(-c3cccs3)s2)cc1 | ? | – | 12.6µM | – | 31.6µM
Cc1ccc(NC(=O)c2c(C)oc3ccc(O)c(CN4CCCCCC4)c23)c(C)c1 | · | · | – | · | ·
CCCCCOc1ccc(/C=c2\sc3nc(=O)c(-c4ccccc4)nn3c2=O)cc1OC | – | – | – | – | –
CCn1cc2nc(SCC(=O)Nc3ccccc3C(F)(F)F)n(Cc3ccc(C)cc3)c(=O)c2n1 | · | · | – | · | ·
CN(C)c1ccc(NC(=O)Cn2cc(S(=O)(=O)Cc3ccccc3Cl)c3ccccc32)cc1 | · | · | – | · | ·
CSc1ccc(CCNC(=O)CCc2c(C)nc3c(-c4ccccc4)c(C)nn3c2C)cc1 | · | · | – | · | ·
CN(C)c1ccc(/C=C(\C#N)C(=O)c2ccccc2)cc1 | – | – | 14µM | ? | –
Cc1nn(-c2ccccc2)c(Cl)c1/C=C1\SC(=S)NC1=O | ? | – | – | – | ?
N=C1/C(=C\c2coc3ccccc3c2=O)C(=O)N=C2SC(c3ccncc3)=NN12 | – | 100µM | 28µM | 63µM | –
Cc1cc(C)n(-c2nc3cc(Cl)ccc3nc2N2CCN(c3ccccc3F)CC2)n1 | · | · | – | · | ·
COC1=C(c2ccccc2)C(=O)c2ccccc2C1=O | – | – | 14µM | – | –
COc1ccc(N=Cc2c(O)n(-c3cccc(C)n3)c(=O)c3ccccc23)c(OC)c1 | – | – | – | 100µM | –
CCCN1C(=O)c2ccccc2NC1c1ccc(OC)cc1OC (stereo not given) | 32µM | – | – | – | –
COc1cccc(NC(=O)c2sc3nc(C)c(C(=O)Nc4ccc(C)cc4C)c(-c4ccco4)c3c2N)c1 | · | · | 35.5µM | · | ·
CN1C(=O)/C(=C/c2coc3ccc(O)cc3c2=O)SC1=S | – | – | – | – | –
Cc1ccc(NC(=O)C2CCC(CNS(=O)(=O)c3ccc4c(c3)CCCC(=O)N4)CC2)c(C)c1 (stereo not given) | · | · | – | · | ·
CC(C)N(CCNS(=O)(=O)c1ccc(Cl)cc1)C(C)C | – | – | – | – | –
CCN1C(=O)C(Cc2nc3ccccc3c(=O)n2C)c2cc(C)ccc21 (stereo not given) | · | · | – | · | ·
SMILES | EPAC2 antagonist | EPAC1 agonist | USP1 inh | EPAC2 ag | EPAC1 antag
O=C(COc1ccc(F)cc1)Nc1nccs1 | – | – | – | 35.5µM | –
CCOc1cc(CNc2ccc(N3CCCC3)cc2)cc(Cl)c1OC | – | – | 28µM | – | –
CCc1ccc(NC(=O)/C(C#N)=C/c2cc3ccc(C)cc3nc2N2CCOCC2)cc1 | – | – | – | 100µM | –
O=C1S/C(=C\c2ccc(N3CCOCC3)o2)C(=O)N1Cc1ccc(F)cc1 | – | – | 5.6µM | 112µM | –
O=C(O)/C=C\C(=O)Nc1ccccc1C#Cc1ccccc1 | – | – | – | – | –
O=C(O)c1cc(O)c2c(c1)[C@@H]([C@H]1c3cc(C(=O)O)cc(O)c3C(=O)c3c(O[C@@H]4O[C@H](CO)[C@@H](O)[C@H](O)[C@H]4O)cccc31)c1cccc(O[C@@H]3O[C@H](CO)[C@@H](O)[C@H](O)[C@H]3O)c1C2=O | ? | – | ? | – | 35µM
COc1ccc(-c2cc(C(C)=O)c(C)n2CCC(=O)Nc2cccc(C)c2C)cc1 | · | · | – | · | ·
Cc1ccc(N=C2NC(=O)/C(=C/C=C/c3ccco3)S2)cc1 | – | – | – | – | 56µM
CNC(=O)c1c(NC(=O)c2ccc(S(=O)(=O)N3CCCCC3)cc2)sc2c1CCC2 | · | · | – | · | ·
C=CCN1C(=O)/C(=C/C=C2/N(CC)c3ccc(S(=O)(=O)N(C)C)cc3N2CC)SC1=S | – | 100µM | 28µM | 100µM | –
Cc1[nH]c(=O)nc(NN=Cc2ccc(Cl)cc2)c1C(=O)Nc1ccc(Cl)cc1 | – | – | – | 31.6µM | –
CN1CC=C2C(C#N)=C(N)C(C#N)(C#N)C(CCc3ccccc3)C2C1 (stereo not given) | 45µM | ? | ? | 50µM | ?
CC(=O)Nc1c2c3c(cccc3n(C)c1=O)C(=O)c1ccccc1-2 | – | – | – | – | –
CCN1C(=O)N(S(=O)(=O)C(F)(F)F)[C@@H](c2ccccc2)C(C(=O)OC)=C1C | 32µM | – | – | – | –
CCCC1C2CN(C(C)C)CC=C2C(C#N)=C(N)C1(C#N)C#N (stereo not given) | 35µM | 63µM | ? | 56µM | ?
O=S(=O)(O)c1cc(O)ccc1O | – | – | – | – | –
Oc1c(C(c2ccc(Cl)cc2Cl)N2CCN(Cc3ccccc3)CC2)sc2nc(-c3ccco3)nn12 (stereo not given) | · | · | – | · | ·
CN1CCS/C1=C\C=C1/SC(=S)N(CC(=O)O)C1=O | – | 22µM | 25µM | ? | –
O=C(Nc1ccc(N2CCOCC2)cc1)c1ccc2nc(-c3ccco3)c(-c3ccco3)nc2c1 | – | – | – | – | –
Nc1nc(NCCO)nc(N2CCCCCC2)c1[N+](=O)[O-] | – | – | – | – | –
CCOc1ccccc1NC(=O)CSc1nc2c(oc3ccccc32)c(=O)n1-c1ccc(C)c(C)c1 | · | · | – | · | ·
c1ccc(NN(Cc2ccccn2)c2ccccc2)cc1 | 14.1µM | – | – | – | –
O=c1cc(-c2ccccc2Cl)oc2c(NS(=O)(=O)c3cc(Cl)cc(Cl)c3O)ccc(O)c12 | 28.2µM | – | 25.1µM | – | 35.5µM
COc1ccc(CCNc2nc(SCc3ccccc3Cl)nc3ccccc23)cc1OC | · | · | – | · | ·
NC(=O)CSc1nnc(-c2cccs2)n1Cc1ccco1 | – | – | – | – | –
CCc1ccc2c(c1)NC(=O)C2(C)Cc1ccc(F)cc1 (stereo not given) | 45µM | – | · | – | –
CCN(CC)c1ccc(/C=C(\C#N)C(=O)c2ccc(Br)cc2)cc1 | – | 112µM | 25µM | 100µM | –
NC(=O)c1cc[n+](CC2=C(C(=O)O)N3C(=O)[C@@H](NC(=O)C(c4ccccc4)S(=O)(=O)[O-])[C@H]3SC2)cc1 (stereo not given in full) | – | – | 35µM | – | –

Source: PubChem (National Center for Advancing Translational Sciences (NCATS))
